TDP1 cell noCPT – qHTS for Inhibitors of human tyrosyl-DNA phosphodiesterase 1 (TDP1): qHTS in cells in absence of CPT; DT40 Tdp1-/- hTDP1 cells, no CPT, ATP luminescence, 48 h; Potency, µM (titrated, usually from 46.2 µM), without a hit: at the highest dose activity change, negative = growth inhibition, most hits filed as inhibitors; 420,000 tested, 15% active; further: potency means the concentration at half of the fitted maximal effect; nearly all actives have a fitted effect of over 55% in size
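Chicken DT40 Tdp1-/- cells complemented with human TDP1, screened without camptothecin (DMSO vehicle only), 400 cells/well. Compounds pin-transferred, cells incubated at 37 °C for at least 48 hr. Growth read as ATP-dependent luminescence (CellTiter-Glo, 30 min at RT).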
HT1080 IDH1KD tx – kills HT-1080 cells with IDH1 knockdown. HT-1080 IDH1 knockdown viability, ATP luminescence, 48 h. Potency, µM (highest dose often 46.1 µM), inactives show top-dose activity, negative = toxicity, hits mostly cytotoxic. 360,000 tested, 2% active. AID 686971;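 further: potency means the concentration at half of the fitted maximal effect; 0% = DMSO wells and -100% = cell-free medium wells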
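% activity derives from luminescence (CellTiter-Glo), normalised to DMSO and no-cell wells. HT-1080-IDH1KD cells, 750/well, had 48 h compound exposure at 37 °C.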
HT1080NT lethal – kills 2HG-producing HT-1080-NT fibrosarcoma cells; HT-1080-NT fibrosarcoma viability, CellTiter-Glo ATP luminescence, 48 h; Potency, µM (top dose mostly 46.1 µM), for the others: at the top dose activity, negative = less viability, actives largely listed as cytotoxic; 360,000 tested, 1.6% active; AID 686970;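 further: NT is the 2HG producing partner of a matched IDH1 knockdown line; potency means the concentration at half of the fitted maximal effect; 0% = DMSO-treated cells and -100% = media-only wells without cells; nearly all actives have a fitted effect of over 55% in size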
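Toxicity toward the 2HG-producing NT line was scored as %Activity, normalised to DMSO and no-cell wells, from CellTiter-Glo luminescence after 48 hours' treatment.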
TDP1 cell CPT – growth inhibition of DT40 Tdp1-/-;hTDP1 cells with camptothecin (screen for TDP1 inhibitors). AID 686979. chicken DT40 Tdp1-/-;hTDP1 cells + 20 nM CPT, ATP luminescence, 48 h. 420,000 tested, 12% active. Potency, µM (highest dose often 46.2 µM), for inactives: at the top dose activity change, negative = growth inhibition, most hits filed as inhibitors; further: potency means the concentration at half of the fitted maximal effect; nearly all actives have a fitted effect of over 55% in size
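Chicken DT40 Tdp1-/- cells stably complemented with human TDP1 were seeded at 400 cells/well in medium containing 20 nM camptothecin, exposed to pin-transferred compounds, and grown at 37 °C for at least 48 hr. Viability was read as ATP luminescence.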
IL-1B inflam inh – inflammasome signaling inhibition, IL-1 beta readout; THP-1 LPS/ATP IL-1B secretion, AlphaLISA, 16 h; active compounds read low; activity change, % at 57.5 µM; 360,000 tested, 4.7% active; in the data active means activity change below about -50%; inconclusive means mostly about -30% to -49%
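Secreted IL-1B measured by AlphaLISA bead assay after 16 h compound exposure of THP-1 cells; compounds (final up to 57.5 uM) added 1 h before LPS (250 ng/mL) and ATP (1.25 mM) stimulation; lower signal means less secretion.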
An asterisk follows results filed as active; i = inactive; ? = inconclusive; . = not tested or not shown; [ ] = another dose, or the depositor's remark. In the library only some 19% were active in any assay of this set; here they are far more common. Unless noted, the call rests on the fitted dose curve; in most records, active means well fitted curve in the direction sought with a large enough effect; inconclusive means small, poorly fitted or top-dose-only effect, or another doubt; inactive means no such curve, though single readings can be large; an effect the other way counts as inactive or inconclusive. Unless noted, on the % scale 0 is the no-effect control and ±100 the full control effect.

SMILES	TDP1 cell noCPT	HT1080 IDH1KD tx	HT1080NT lethal	TDP1 cell CPT	IL-1B inflam inh
COc1ccc2nc(/C=N/NC(=O)CCCCCNC(=O)OC(C)(C)C)ccc2c1	18µM*	-20%	-7%	21µM*	-5
O=c1cc(CN2CCN(c3ccc(F)cc3)CC2)c2cc3c(cc2o1)CCCC3	?	1%	-2%[9.24 µM]	18µM*	35
O=C(NC1CCCC1)C(c1ccccn1)N(C(=O)c1csnn1)C1CC1 (configuration not stated)	-28%	-6%	-10%	-21%	-2
Cn1c(=S)[nH]c2[nH]c(=O)cnc2c1=O	-18%	0%	0%	9%	10
Cc1ccc(NC(=O)C2CC2C)c(Cl)c1 (configuration not stated)	-5%	-2%	-3%	-3%	-6
COc1ccc(-n2cc(CNCCCn3ccnc3)c(-c3ccccc3Cl)n2)cc1	?	-16%	-16%	?	0
CC1Cc2nc(SCC(=O)Nc3ccc(F)cc3)n(C)c(=O)c2S1 (configuration not stated)	?	11%	0%	23µM*	-11
COc1ccc(NC(=O)C(NC(=O)c2ccccc2)C(C)C)cc1 (configuration not stated)	4%	?	0%	3%	-3
O=C(Nc1cccc(F)c1)C1CCCN(C(=O)c2ccc(Cl)cc2)C1 (configuration not stated)	18µM*	0%	-6%[9.24 µM]	21µM*	-8
CC(=O)Nc1cccc(-c2ccnc3c2CC(C)(C(=O)NCc2ccncc2)O3)c1 (configuration not stated)	18µM*	-14%	8%	21µM*	0
CCOc1ccc(NC(=O)C2CCCN(c3nn4cc(-c5ccc(OC)cc5)nc4s3)C2)cc1 (configuration not stated)	10µM*	.	.	?	.
Cc1cccc(Cc2cccc(C)c2O)c1O	?	-15%	-16%	5%	-16
CC(C)C[C@@H](CN1CCC[C@@H]1CN1C(=O)C(=O)NC[C@@H]1Cc1ccccc1)N1C[C@H](Cc2ccccc2)N(CC2CCCCCC2)C(=O)C1=O	?	9%	5%	?	-24
CCOc1ccc(OCCC(=O)OCC(=O)Nc2cccc(S(=O)(=O)N3CCCCC3)c2)cc1	?	0%	-4%	?	17
COc1ccccc1CNC(=O)CCC1N=C2c3ccccc3N=C(SCC(=O)Nc3ccc(F)cc3)N2C1=O (configuration not stated)	-24%	.	.	-25%	.
CCc1c(C)sc2c1CCN(Cc1cccc(F)c1)C2c1ccccc1 (configuration not stated)	12µM*	.	.	?	.
CCOc1ccc2nc(NC(=O)CSc3ccccc3)sc2c1	26µM*	-29%	-13%	?	-9
c1ccc(COc2ccc(CNCc3cccnc3)cc2)cc1	?	-3%	-20%	-17%	-63*
COc1ccc(C(=O)NC2CCCN(Cc3ccc(Cl)cc3)C2)c(OC)c1 (configuration not stated)	12µM*	-17%	?	16µM*	-25
COc1cc(CNCc2ccc(Br)cc2)cc(OC)c1	?	-4%	0%	?	-6
CS(=O)(=O)N(CC(O)CON=C1c2ccccc2-c2ccccc21)c1ccc(F)cc1 (configuration not stated)	?	?	?	-22%	-6
O=S1(=O)CCC(N=Nc2c(O)n(Cc3ccccc3)c3ccccc23)C1 (configuration not stated)	?	-4%	-12%	21µM*	-9
CC#CCN(Cc1ccco1)C(=O)C1CCC(=O)N(CCc2cccc(F)c2)C1 (configuration not stated)	15µM*	7%	13%	21µM*	-2
CC1CCN(c2cc(C#N)c(C#N)cc2[N+](=O)[O-])CC1	-10%	1%	12%	-18%	12
CC1CCc2c(sc3nc(C4CC4)nc(N4CCN(C(=O)c5ccco5)CC4)c23)C1 (configuration not stated)	?	23µM*	?	?	-17
SMILES	TDP1 cell noCPT	HT1080 IDH1KD tx	HT1080NT lethal	TDP1 cell CPT	IL-1B inflam inh
O=C(Nc1ccc(Cl)cn1)c1cccc(F)c1	4.6µM*	8.2µM*	?	7.3µM*	11
O=C(COc1cccc2ccccc12)Nc1cc(Cl)ccc1C(=O)O	-10%	-28%	-20%	11%	-53*
FC(F)(F)c1nnc(-c2ccccc2)nc1N1CCCC1	1%	0%	1%	-3%	-8
CC1(C)C(C=C(Cl)Cl)C1C(=O)N1CCN(Cc2ccccc2)CC1 (configuration not stated)	?	-6%	-5%	-3%	-51*
COc1ccc2cc(C#N)c(SCC(=O)OCc3ccccc3)nc2c1	-19%	.	.	-5%	.
CCc1cc(-c2nnn(CCC3COCCO3)c2CC)ccc1-c1cn(CCc2c[nH]c3ccccc23)nn1 (configuration not stated)	12µM*	?	-35%	16µM*	13
O=C(Nc1ccc(S(=O)(=O)Nc2ccccc2F)cc1)N1CCCCC1	-18%	-6%	1%	?	i
CCOC(=O)c1c(C)[nH]c(N=Nc2cccc(C)c2)c1C	-25%	?	?	?	-5
O=C(CS(=O)(=O)c1ccc2ccccc2c1)N1CCCCCC1	-5%	6%	-1%	?	?
C[C@H](NC[C@H](O)CP(=O)(O)Cc1ccccc1)c1ccc(Cl)c(Cl)c1	-13%	.	.	-2%	.
O=C(COc1ccc(-c2nnco2)cc1)Nc1ccc(F)c(Cl)c1	?	-2%	-23%	-30%	-9
COc1cc(-c2nc3oc4ccccc4c(=O)c3c(=O)n2Cc2ccco2)cc(OC)c1OC	21µM*	-10%	-14%	18µM*	?
Cc1ccc(NC(=O)c2cc(=O)c3ccccc3o2)cc1S(=O)(=O)N1CCCCC1	21µM*	?	-24%	?	?
COc1ccc(Cl)cc1NC(=O)C1CCCN(c2ncnc3c2nc2n3CCCCC2)C1 (configuration not stated)	8.2µM*	13%	3%	8.2µM*	31
Cc1ccc(-c2csc3nc(SCC(N)=O)n(Cc4ccccc4)c(=O)c23)cc1	?	?	?	?	0
COc1ccc2c(CNC3CCCCCC3)c(C(=O)O)n(Cc3cccc(F)c3)c2c1	?	.	.	-5%	.
CC(CNc1nc2ccc(Cl)cc2n2cnnc12)c1ccccc1 (configuration not stated)	?	12%	4%	?	3
